Results from the supplement of paper PMC11732987, “Enantioselective OTUD7B fragment discovery through chemoproteomics screening and high-throughput optimisation” (Communications Chemistry, 2025).
A number with no mark means an inactive call.

How the values were obtained:
Experiment in all cases: log2 ratio of Biotin-Ahx-Ub-VS probe labelling (fragment/DMSO); higher = less target engagement (more negative = stronger competition), active = hit call of the paper (q ≤ 0.05, log2 ratio ≤ -1)
Conditions in all cases: compound concentration: 200 uM; treatment time: 3 h
USP19 = molecular target: T1, USP19 (UniProt O94966)
T1 sequence (whole entry): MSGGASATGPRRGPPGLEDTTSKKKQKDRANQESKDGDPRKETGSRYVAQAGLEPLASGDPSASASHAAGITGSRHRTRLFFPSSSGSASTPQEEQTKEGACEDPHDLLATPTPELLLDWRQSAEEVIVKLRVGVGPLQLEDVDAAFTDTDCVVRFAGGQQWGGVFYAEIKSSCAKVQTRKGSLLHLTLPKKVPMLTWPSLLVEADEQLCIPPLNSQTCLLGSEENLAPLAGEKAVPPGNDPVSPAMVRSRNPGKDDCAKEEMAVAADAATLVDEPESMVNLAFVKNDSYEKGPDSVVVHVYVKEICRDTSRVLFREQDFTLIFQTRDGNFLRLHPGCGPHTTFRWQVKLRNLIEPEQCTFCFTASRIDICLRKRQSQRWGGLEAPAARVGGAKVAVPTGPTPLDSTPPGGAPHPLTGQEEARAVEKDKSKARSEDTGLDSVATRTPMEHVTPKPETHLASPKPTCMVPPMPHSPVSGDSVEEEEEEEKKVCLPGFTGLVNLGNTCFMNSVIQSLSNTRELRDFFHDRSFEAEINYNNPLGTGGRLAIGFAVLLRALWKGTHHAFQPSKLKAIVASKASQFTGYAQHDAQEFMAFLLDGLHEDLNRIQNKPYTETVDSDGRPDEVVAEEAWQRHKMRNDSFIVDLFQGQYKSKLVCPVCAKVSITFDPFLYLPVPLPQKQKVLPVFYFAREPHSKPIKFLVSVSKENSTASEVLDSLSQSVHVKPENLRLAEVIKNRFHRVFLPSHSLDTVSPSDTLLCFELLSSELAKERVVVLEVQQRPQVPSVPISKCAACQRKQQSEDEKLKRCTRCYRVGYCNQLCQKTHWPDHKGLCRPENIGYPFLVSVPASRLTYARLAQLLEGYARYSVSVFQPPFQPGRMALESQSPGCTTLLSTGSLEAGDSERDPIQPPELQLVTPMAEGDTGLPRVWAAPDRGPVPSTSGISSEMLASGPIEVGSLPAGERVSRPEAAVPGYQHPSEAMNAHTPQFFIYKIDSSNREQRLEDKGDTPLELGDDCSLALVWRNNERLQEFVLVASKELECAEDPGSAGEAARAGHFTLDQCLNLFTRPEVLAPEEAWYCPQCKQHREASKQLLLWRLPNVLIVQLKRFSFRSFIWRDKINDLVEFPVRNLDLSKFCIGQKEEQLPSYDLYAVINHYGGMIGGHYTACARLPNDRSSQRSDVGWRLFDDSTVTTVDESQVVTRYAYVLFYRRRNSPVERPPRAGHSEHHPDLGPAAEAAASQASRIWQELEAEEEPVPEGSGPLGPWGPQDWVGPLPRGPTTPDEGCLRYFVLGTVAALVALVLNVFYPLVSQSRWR
Method in brief: (§1)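 The table lists average log2 ratios of fragment over vehicle, from an unpaired t-test on global-median-normalised Spectronaut label-free quantities. Proteins with ≥2 unique peptides were used. Samples were HEK293T lysate (495 µg) treated in triplicate with fragment at 200 µM or vehicle for 3 h, then with Biotin-Ahx-Ub-VS (0.5 µM final) for 1 h, with labelled DUBs NeutrAvidin-enriched and run by diaPASEF LC-MS/MS.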

USP24 = USP24 (UniProt Q9UPU5)
Method in brief: as §1

USP25 = molecular target: T2, USP25 (UniProt Q9UHP3)
T2 sequence (whole entry): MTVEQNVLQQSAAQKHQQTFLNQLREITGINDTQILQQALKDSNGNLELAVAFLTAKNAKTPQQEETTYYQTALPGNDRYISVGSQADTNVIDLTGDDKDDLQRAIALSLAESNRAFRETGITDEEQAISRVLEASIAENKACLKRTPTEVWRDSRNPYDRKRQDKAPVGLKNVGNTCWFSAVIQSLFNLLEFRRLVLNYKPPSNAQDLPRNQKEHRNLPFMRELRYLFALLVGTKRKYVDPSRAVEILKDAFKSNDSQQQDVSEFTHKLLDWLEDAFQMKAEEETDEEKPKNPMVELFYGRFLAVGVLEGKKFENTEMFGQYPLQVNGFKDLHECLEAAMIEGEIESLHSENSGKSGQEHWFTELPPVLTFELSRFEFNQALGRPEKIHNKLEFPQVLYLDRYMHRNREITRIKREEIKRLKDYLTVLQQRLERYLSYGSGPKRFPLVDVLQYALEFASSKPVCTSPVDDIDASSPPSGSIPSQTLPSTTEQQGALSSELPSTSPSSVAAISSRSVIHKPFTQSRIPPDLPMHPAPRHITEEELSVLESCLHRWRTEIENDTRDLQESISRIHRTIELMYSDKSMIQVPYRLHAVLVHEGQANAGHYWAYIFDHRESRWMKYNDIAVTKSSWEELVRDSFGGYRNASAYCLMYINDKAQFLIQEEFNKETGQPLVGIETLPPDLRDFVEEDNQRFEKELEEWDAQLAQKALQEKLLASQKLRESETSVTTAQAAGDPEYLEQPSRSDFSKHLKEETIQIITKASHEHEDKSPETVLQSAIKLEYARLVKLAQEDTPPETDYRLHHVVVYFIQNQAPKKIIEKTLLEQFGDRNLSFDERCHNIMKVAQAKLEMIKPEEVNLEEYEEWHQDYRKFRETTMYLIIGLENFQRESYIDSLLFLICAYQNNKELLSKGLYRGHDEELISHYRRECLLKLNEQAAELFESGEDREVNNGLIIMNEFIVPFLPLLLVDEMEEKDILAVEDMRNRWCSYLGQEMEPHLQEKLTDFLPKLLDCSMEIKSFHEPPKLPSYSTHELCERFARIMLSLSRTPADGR
Method in brief: as §1

USP28 = molecular target: T3, USP28 (UniProt Q96RU2)
T3 sequence (whole entry): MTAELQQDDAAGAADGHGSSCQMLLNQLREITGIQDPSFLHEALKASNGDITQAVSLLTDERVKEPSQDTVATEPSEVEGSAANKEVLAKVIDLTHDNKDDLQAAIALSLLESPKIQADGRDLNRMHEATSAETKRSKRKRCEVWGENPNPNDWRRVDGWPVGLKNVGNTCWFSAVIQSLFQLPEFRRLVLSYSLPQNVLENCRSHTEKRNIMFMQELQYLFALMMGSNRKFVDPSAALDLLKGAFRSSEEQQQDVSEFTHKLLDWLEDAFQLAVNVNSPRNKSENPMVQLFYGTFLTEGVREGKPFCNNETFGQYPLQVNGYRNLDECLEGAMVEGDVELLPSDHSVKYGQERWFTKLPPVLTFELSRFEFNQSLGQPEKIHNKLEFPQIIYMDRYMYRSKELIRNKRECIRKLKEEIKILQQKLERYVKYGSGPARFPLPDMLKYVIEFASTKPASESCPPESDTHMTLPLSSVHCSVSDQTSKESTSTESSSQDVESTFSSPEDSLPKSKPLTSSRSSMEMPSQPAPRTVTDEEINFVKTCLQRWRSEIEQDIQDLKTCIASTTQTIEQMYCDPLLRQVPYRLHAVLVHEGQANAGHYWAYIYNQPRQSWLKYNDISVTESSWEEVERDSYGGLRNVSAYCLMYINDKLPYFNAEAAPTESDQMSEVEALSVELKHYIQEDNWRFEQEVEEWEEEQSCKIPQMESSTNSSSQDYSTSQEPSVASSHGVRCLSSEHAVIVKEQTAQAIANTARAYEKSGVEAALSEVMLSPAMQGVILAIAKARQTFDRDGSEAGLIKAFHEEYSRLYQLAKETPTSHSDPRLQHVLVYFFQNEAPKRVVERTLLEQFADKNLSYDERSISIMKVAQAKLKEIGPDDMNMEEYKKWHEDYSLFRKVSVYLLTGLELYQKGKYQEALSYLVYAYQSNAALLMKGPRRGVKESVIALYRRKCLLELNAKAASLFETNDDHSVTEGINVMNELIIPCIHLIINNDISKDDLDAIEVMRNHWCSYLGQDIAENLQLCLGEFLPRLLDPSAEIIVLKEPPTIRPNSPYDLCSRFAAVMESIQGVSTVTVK
Method in brief: as §1

USP24, sequence (Q9UPU5 whole entry): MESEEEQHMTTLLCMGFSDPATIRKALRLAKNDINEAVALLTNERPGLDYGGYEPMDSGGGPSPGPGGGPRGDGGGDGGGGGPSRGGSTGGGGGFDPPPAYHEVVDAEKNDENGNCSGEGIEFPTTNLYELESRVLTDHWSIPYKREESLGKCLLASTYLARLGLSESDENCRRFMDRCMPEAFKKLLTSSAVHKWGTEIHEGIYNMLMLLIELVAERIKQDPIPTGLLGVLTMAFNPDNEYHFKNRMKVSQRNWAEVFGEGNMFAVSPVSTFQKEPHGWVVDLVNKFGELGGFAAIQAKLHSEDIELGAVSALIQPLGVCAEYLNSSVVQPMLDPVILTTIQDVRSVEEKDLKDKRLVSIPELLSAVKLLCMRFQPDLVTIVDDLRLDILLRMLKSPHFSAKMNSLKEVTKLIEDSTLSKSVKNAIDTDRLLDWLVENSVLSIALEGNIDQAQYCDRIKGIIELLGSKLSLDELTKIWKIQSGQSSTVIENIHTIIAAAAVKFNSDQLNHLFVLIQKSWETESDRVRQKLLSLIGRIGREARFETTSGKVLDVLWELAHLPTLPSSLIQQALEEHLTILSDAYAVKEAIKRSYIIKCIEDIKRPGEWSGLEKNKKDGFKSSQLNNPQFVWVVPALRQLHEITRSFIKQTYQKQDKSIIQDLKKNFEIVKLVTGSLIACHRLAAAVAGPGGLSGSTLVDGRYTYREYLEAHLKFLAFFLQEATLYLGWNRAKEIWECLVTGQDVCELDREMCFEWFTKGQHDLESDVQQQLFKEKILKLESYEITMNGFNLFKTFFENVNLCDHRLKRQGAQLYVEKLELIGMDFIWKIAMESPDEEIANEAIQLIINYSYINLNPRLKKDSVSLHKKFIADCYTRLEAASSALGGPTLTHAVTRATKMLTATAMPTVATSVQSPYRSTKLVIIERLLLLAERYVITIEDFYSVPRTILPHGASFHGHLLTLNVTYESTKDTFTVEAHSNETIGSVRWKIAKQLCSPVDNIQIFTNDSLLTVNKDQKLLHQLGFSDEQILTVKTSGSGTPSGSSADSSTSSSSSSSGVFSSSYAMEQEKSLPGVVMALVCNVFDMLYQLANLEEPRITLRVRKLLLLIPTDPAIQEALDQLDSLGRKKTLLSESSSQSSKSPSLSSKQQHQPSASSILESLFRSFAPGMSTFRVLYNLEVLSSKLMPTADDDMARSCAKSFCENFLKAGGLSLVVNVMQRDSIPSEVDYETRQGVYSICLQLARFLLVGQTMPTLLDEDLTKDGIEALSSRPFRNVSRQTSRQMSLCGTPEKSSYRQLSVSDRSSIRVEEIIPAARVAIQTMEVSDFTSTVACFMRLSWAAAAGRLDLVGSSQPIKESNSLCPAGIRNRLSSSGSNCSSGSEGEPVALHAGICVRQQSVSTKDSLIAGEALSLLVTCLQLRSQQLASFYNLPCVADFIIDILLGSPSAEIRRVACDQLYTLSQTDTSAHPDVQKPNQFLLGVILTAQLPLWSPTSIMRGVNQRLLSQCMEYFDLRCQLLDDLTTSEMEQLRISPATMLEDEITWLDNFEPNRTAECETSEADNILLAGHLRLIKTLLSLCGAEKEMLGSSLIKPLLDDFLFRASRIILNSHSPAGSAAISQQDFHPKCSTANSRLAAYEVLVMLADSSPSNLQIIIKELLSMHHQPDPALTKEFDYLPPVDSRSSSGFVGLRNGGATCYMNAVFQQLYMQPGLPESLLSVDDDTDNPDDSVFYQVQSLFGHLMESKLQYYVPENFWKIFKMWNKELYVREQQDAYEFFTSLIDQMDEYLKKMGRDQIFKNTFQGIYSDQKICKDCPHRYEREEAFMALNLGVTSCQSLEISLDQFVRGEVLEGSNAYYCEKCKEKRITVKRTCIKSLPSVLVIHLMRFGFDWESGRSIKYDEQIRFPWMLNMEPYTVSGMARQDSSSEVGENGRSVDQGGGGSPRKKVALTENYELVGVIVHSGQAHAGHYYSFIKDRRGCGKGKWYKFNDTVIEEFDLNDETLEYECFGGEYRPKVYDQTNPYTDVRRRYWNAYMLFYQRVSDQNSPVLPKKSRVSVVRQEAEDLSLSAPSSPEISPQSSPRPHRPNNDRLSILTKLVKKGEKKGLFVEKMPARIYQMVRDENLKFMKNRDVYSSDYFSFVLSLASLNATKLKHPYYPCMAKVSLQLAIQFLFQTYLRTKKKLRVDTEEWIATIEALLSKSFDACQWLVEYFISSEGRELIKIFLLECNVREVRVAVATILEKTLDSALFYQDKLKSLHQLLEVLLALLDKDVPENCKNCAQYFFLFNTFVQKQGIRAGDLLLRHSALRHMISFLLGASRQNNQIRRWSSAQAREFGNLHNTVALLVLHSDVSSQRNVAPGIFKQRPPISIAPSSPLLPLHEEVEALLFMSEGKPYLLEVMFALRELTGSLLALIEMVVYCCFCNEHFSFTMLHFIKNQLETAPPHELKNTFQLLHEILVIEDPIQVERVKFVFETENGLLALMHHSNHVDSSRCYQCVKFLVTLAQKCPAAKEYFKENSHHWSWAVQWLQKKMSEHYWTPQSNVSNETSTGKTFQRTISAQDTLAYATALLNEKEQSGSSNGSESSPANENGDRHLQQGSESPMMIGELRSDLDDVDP

In the case of `NS(=O)(=O)c1ccc(Cl)c(NC(=O)CCl)c1`, the “log2 ratio of Biotin-Ahx-Ub-VS probe labelling” value (“log2 ratio” below) (USP19) is reported as -0.307, the “log2 ratio” value (USP24) is reported as -0.149 and the “log2 ratio” value (USP25) is reported as -1.57 (active). For the same compound, the “log2 ratio” value (USP28) was -1.42 (active).
